The values that follow come from PubChem BioAssay (NCI).

This is part of a sample that, as a whole, favours compounds with a hit. Of some 83,000 tested, about 20% had one in any assay.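 Each cell line was grown in a 96-well plate and treated with one concentration of compound for 48 hours. Values below 10 were considered active.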 Values without a mark were called inactive. The source made the active and inactive calls.

Test systems include NCI/ADR-RES ovarian; T-47D breast; BT-549 breast; MDA-MB-435 melanoma; SW-620 colon; HCC-2998 colon; KM12 colon; MCF7 breast; HCT-116 colon.
Common to all, as to assay: NCI-60 one-dose screen, 48 h (100 = growth as untreated, 0 = no growth, -100 = all killed)
Common to all, as to settings: 10 µM unless noted

Turning to `CC(=O)O[C@H](C[C@H](C(C)C)N(C)C(=O)[C@@H](NC(=O)[C@H]1CCCN1C)C(C)C)c1nc(C(=O)N[C@@H](Cc2ccccc2)C[C@H](C)C(=O)O)c(C)s1`, the growth in the experiment with NCI/ADR-RES ovarian was 5.87% (active); with T-47D breast it was 50.6%; in the experiment with BT-549 breast, -22.7% (active); with MDA-MB-435 melanoma, -5.47% (active); in the experiment on SW-620 colon, 25.1%; in the experiment on HCC-2998 colon it was 21.9%. Besides, the growth in the experiment with KM12 colon is 8.49% (active).
For the molecule `COc1ccc(N(CC(=O)NCCC[Te]c2ccccc2)C(=O)CNC(=O)OC(C)(C)C)cc1`, the growth was 1.78% (active) with NCI/ADR-RES ovarian; 109% in the experiment with T-47D breast; -47.8% (active) in the experiment with BT-549 breast; 53.1% with SW-620 colon; 8.66% (active) in the experiment with MCF7 breast; -3.11% (active) with HCT-116 colon. The growth in the experiment on HCC-2998 colon was 43.3%; in the experiment with KM12 colon, 19.3%.
`Cc1cccc(N2CCN(C(C)C#N)CC2)c1` (configuration not stated): the growth in the experiment on NCI/ADR-RES ovarian was 96.9%; in the experiment with T-47D breast it was 98.4%; in the experiment on BT-549 breast, 92.4%; in the experiment on MCF7 breast, 99.3%; in the experiment on HCT-116 colon, 108%; in the experiment on HCC-2998 colon, 96.9%. Moreover, the growth with KM12 colon is 108%.
`O=C1NC(=O)C(=Cc2cn(C(=O)c3ccccc3)c3ccccc23)C(=O)N1`: the growth in the experiment with NCI/ADR-RES ovarian was 97.1%; with T-47D breast it was 95.2%; with BT-549 breast, 105%; in the experiment with SW-620 colon, 93.7%; with MCF7 breast, 89.4%; in the experiment with HCT-116 colon it was 102%. Moreover, the growth with HCC-2998 colon is 93.4%; with KM12 colon, 108%.
For `CN[C@]1(c2ccccc2Cl)CCCC[C@H]1NCCCN1CCN(C)CC1`, the growth with NCI/ADR-RES ovarian is 101%; in the experiment with T-47D breast it was 103%; in the experiment with BT-549 breast it was 102%; in the experiment on SW-620 colon it was 99.4%; in the experiment with MCF7 breast, 102%; in the experiment on HCT-116 colon, 97.8%. For the same molecule, the growth was 99.5% in the experiment on HCC-2998 colon and 101% with KM12 colon.
As for `O=C1C2CCC1C(N1CCCC1)CC2` (configuration not stated), the growth was 102% in the experiment with NCI/ADR-RES ovarian; 106% in the experiment with T-47D breast; 98% in the experiment on BT-549 breast; 99.5% in the experiment on SW-620 colon; 94.7% with MCF7 breast; 102% in the experiment with HCT-116 colon. Moreover, the growth in the experiment with HCC-2998 colon was 106%; in the experiment on KM12 colon it was 101%.
As for `Fc1ccc2c(c1)c(-c1nc(-c3c[nH]c4ncccc34)cs1)cn2CCCCN1CCCCC1`, the growth is -64.1% (active) with NCI/ADR-RES ovarian; -68.8% (active) in the experiment on T-47D breast; 75.7% in the experiment on BT-549 breast; -73.7% (active) in the experiment with SW-620 colon; -75.3% (active) in the experiment on MCF7 breast; -97.9% (active) in the experiment with HCT-116 colon. The growth is -19% (active) in the experiment with HCC-2998 colon and -66.9% (active) in the experiment on KM12 colon.
Turning to `N#CC1(C#N)C(c2ccc(N(CCCl)CCCl)cc2)OC23CCCCC2C1(C#N)C(=N)O3` (configuration not stated), the growth with NCI/ADR-RES ovarian is 71%; with T-47D breast it was 65.6%; with BT-549 breast, 84.6%; in the experiment on SW-620 colon, 88.6%; in the experiment on MCF7 breast, 49.3%; in the experiment on HCT-116 colon it was 89.2%. Also, the growth in the experiment with HCC-2998 colon was 95.2%; with KM12 colon, 100%.
Take `CC12CCC3C(CCC4=CC(=O)CCC43CF)C1CCC2=O` (configuration not stated): the growth in the experiment with NCI/ADR-RES ovarian is 108%; in the experiment with T-47D breast it was 39.4%; with BT-549 breast, 97.2%; with SW-620 colon, 126%; with MCF7 breast, 130%; in the experiment on HCT-116 colon, 110%. In addition, the figures for the growth with HCC-2998 colon and in the experiment with KM12 colon were 140% and 117%, respectively.
Take `C=C1[C@@H](C)[C@H]2[C@H](Cc3ccccc3)NC(=O)[C@]23[C@@H](O)/C=C/[C@@](C)(O)C(=O)[C@@H](C)C/C=C/[C@H]3[C@@H]1O`: the growth in the experiment on NCI/ADR-RES ovarian was 94.6%; in the experiment with T-47D breast, 48.3%; with BT-549 breast, 63.1%; with SW-620 colon it was 41.8%; with MCF7 breast, 63.8%; in the experiment with HCT-116 colon, 50.1%. Moreover, the figures for the growth in the experiment with HCC-2998 colon and in the experiment on KM12 colon were 62.4% and 81.5%, respectively.
In the case of `Clc1cccc(NCOOC2(OOCNc3cccc(Cl)c3)CCCCCC2)c1`, the growth with NCI/ADR-RES ovarian was 61.8%; in the experiment on T-47D breast, 89%; in the experiment on BT-549 breast, 101%; in the experiment on SW-620 colon, 107%; in the experiment on MCF7 breast it was 87.2%; in the experiment with HCT-116 colon, 90.6%. In addition, the growth in the experiment on HCC-2998 colon is 107%; with KM12 colon, 87.9%.
On to `O=C1C(=Cc2cn(Cc3ccccc3)c3ccccc23)C(=O)N(Cc2ccccc2)C(=O)N1Cc1ccccc1`, for which the growth was 106% in the experiment with NCI/ADR-RES ovarian; 51.7% with T-47D breast; 118% with BT-549 breast; 101% in the experiment on SW-620 colon; 80.3% in the experiment on MCF7 breast; 76.2% with HCT-116 colon. For the same molecule, the figures for the growth with HCC-2998 colon and with KM12 colon were 97.4% and 101%, respectively.
As to `Cc1ccc2c(C(C[N+](=O)[O-])c3cccs3)c(-c3ccccc3)[nH]c2c1` (configuration not stated), the growth was 11.7% in the experiment on NCI/ADR-RES ovarian; 14.6% in the experiment with T-47D breast; 33.8% in the experiment on BT-549 breast; 18.5% in the experiment on SW-620 colon; 17.8% in the experiment on MCF7 breast; 23.2% with HCT-116 colon. For the same molecule, the growth in the experiment on HCC-2998 colon was 40.3%; in the experiment on KM12 colon, 21.4%.
For `CC(=O)O[C@H](C[C@H](C(C)C)N(C)C(=O)[C@@H](NC(=O)[C@H]1CCCCN1C)C(C)C)c1nc(C(=O)N[C@@H](Cc2ccccc2)C[C@H](C)C(=O)O)c(C)s1`, the growth in the experiment with NCI/ADR-RES ovarian was 1.59% (active); in the experiment with T-47D breast it was 45.7%; in the experiment on BT-549 breast, -8.43% (active); with MDA-MB-435 melanoma it was -27% (active); with SW-620 colon it was 25.5%; in the experiment on HCC-2998 colon, 14%. Also, the growth in the experiment on KM12 colon was 15.6%.
Consider `Nc1cc2nc3ccccc3nc2cc1N`, for which the growth was 94.8% in the experiment with NCI/ADR-RES ovarian; 52.7% in the experiment on T-47D breast; 94% in the experiment on BT-549 breast; 98% in the experiment on SW-620 colon; 23.5% in the experiment on MCF7 breast; 74.9% with HCT-116 colon. Further, the growth was 96.8% in the experiment with HCC-2998 colon and 91.6% with KM12 colon.
